Reference: PubChem BioAssay (NCI)
About 83,000 compounds went through this panel and 20% of them were active in at least one assay; those are over-represented in the sample as a whole.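 Step 1: grow cells in 96-well plates. Step 2: add test compound at a single concentration. Step 3: incubate 48 h. Step 4: record percent growth.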 Activity calls are given as the source filed them. The calls were made as follows: active = growth percent below 10; inactive = the rest.

Each compound was assayed on HCT-116 colon (assay: NCI-60 one-dose screen, 48 h (100 = growth as untreated, 0 = no growth, -100 = all killed)). Settings: 10 µM unless noted.

Row | Compound | growth
1 | O=C1CCC23OC(C(O)c4ccccc4N12)C1C(Br)=NOC13 (stereo unspecified) | 94.6% (inactive)
2 | CCOC(=O)c1c(C)nc2c(c1N)/C(=C/c1ccccn1)C(=O)N2Cc1ccccc1 | -21.8% (active)
3 | C[C@H]1[C@H](C)CC[C@]2(C(=O)OCCCC[P+](c3ccccc3)(c3ccccc3)c3ccccc3)CC[C@]3(C)C(=CC[C@@H]4[C@@]5(C)CC[C@H](OC(=O)C(Cl)Cl)C(C)(C)[C@@H]5CC[C@]43C)[C@H]12 | -89.2% (active)
4 | C=C1C(=O)O[C@H]2[C@H]1CC/C(COC(=O)n1ccnc1)=C\CC[C@@]1(C)O[C@@H]21 | 81.6% (inactive)
5 | CCOCc1cc(C(C)(C)C)ccc1O | 91.2% (inactive)
6 | COC(=O)c1ccc2c(c1)NC(=O)[C@@H]1CCCN21 | 93.8% (inactive)
7 | O=C(Nc1cccc(-c2cccc(F)c2)c1)C1CCN(Cc2cccc3cccnc23)CC1 | 33.8% (inactive)
8 | CCCCn1c(=O)c(/C=C/C(=O)/C=C/c2ccc(O)c(OC)c2)cc2ccc(Cl)cc21 | -55.5% (active)
9 | N#Cc1ccc(C2C3=C(CCCC3=O)OC3=C2C(=O)c2ccccc2C3=O)cc1 (stereo unspecified) | 6.16% (active)
10 | COc1cc(-c2csc(NC(=O)Nc3ccc(C(F)(F)F)cc3)n2)cc(OC)c1OC | 5.03% (active)
11 | Cc1c(Cl)cccc1NC(=O)c1sc2nc3c(cc2c1N)COCC3 | 19.7% (inactive)
12 | CCN(CC)CC#CCOC(=O)[C@]1(C)CCC[C@]2(C)[C@H]3C[C@H]4C(C(C)C)=C[C@]3(CC[C@H]21)[C@@H]1C(=O)CCC(=O)[C@@H]14 | 35.8% (inactive)
13 | CC(C)(C)c1nn(-c2ccccc2)c2c1COCN2Cc1ccc(Cl)cc1 | 62.8% (inactive)
14 | O=C(Nc1nc2ccc(C(F)(F)F)cc2s1)c1cc(Cl)ccc1O | 4.81% (active)

These compounds were tested on HCC-2998 colon in the same assay as above. Settings: 10 µM unless noted.

Row | Compound | growth
15 | CC(=O)Oc1c2c(nc3c1c1ccccc1n3Cc1ccccc1)-c1ccccc1C2 | 87.9% (inactive)
16 | C/C(=C\c1cnc(C)s1)[C@@H]1C[C@@H]2O[C@@H]2CCC[C@H](C)[C@H](O)[C@@H](C)C(=O)C(C)(C)[C@@H](O)CC(=O)O1 | 18.6% (inactive)
17 | OCCNc1nc(NCCO)nc(Nc2ccc(C3=NN(c4cc(Cl)cc(Cl)c4)C(c4ccc(C(F)(F)F)cc4)C3)cc2)n1 (stereo unspecified) | 45.1% (inactive)
18 | CCOCCc1c(O)nc(SC)[nH]c1=O | 39.4% (inactive)
19 | CN(C)[C@@H]1C(=O)C(C(N)=O)=C(O)[C@@]2(O)C(=O)C3=C(O)c4c(O)cc(CN5CCc6ccccc6C5)c(Cl)c4C[C@H]3C[C@@H]12 | -67.1% (active)
20 | CCCCn1c(=O)c(/C=C/C(=O)/C=C/c2cc3ccccc3n(CCCC)c2=O)cc2ccccc21 | -92.6% (active)
21 | CCOC(=O)c1c(C)nc2c(c1N)CC(=O)N2CCc1ccccc1 | 64.4% (inactive)
22 | C#CCOC(=O)[C@]1(C)CCC[C@]2(C)[C@H]3C[C@H]4C(C(C)C)=C[C@]3(CC[C@H]21)[C@@H]1C(=O)CCC(=O)[C@@H]14 | 102% (inactive)
23 | C/C(=N/Nc1nc2ccccc2n1C)c1ccccn1 | 39.3% (inactive)
24 | C#C[C@@]1(O)[C@@H](CO)O[C@@H](n2cc(-c3ccco3)c3c(N)ncnc32)[C@@H]1O | 56.4% (inactive)
25 | CC(=O)c1ccc(NC(=O)CSc2nnc(-c3cc(-c4ccc(Cl)cc4)nc4ccccc34)o2)cc1 | 101% (inactive)
26 | N#Cc1ccc(Oc2ccc3ccc(=O)oc3c2)cc1 | 104% (inactive)
27 | C=C(C)[C@@H]1CC[C@]2(C(=O)O)CC[C@]3(C)[C@H](CC[C@@H]4[C@@]5(C)C[C@@H](CC#Cc6ccc(Cl)cc6)C(=O)C(C)(C)[C@@H]5CC[C@]43C)[C@@H]12 | 50.3% (inactive)
28 | CN1CCN(S(=O)(=O)O[C@@H]2C(=O)N(c3cc4c5ccccc5ccc4c4ccccc34)[C@H]2c2ccc(F)cn2)CC1 | 90.4% (inactive)
29 | Cc1cc(C)c2nc(Nc3nc(C)c(C)c(=O)[nH]3)nc(C)c2c1 | 21.9% (inactive)
30 | COC(=O)c1nc(-c2ccccc2)oc1S(=O)(=O)n1nc(C)cc1N | 115% (inactive)
31 | COc1ccc2cc(/C=C3\N=C(c4cc(OC)c(OC)c(OC)c4)OC3=O)c(OC)nc2c1 | 102% (inactive)
32 | O=C(CSC(=S)N1CCCCC1)Nc1ccccc1 | 98.2% (inactive)
33 | COc1cc(NC(=O)c2cc(O)c(C/C=C(\C)CCC=C(C)C)c(O)c2)cc2c1O[C@]1(C)CC[C@@H](O)C(C)(C)[C@H]1C2 | 16.4% (inactive)

Row | Compound | growth
34 | CCN1CCC[C@H]1c1cc(O)c2c(c1OC)C[C@H]1C[C@H]3[C@H](N)C(=O)C(C(N)=O)=C(O)[C@@]3(O)C(=O)C1=C2O | -6.34% (active)
35 | O=c1c2ccccc2oc2ccc(OCCCCCCN3CCCCCC3)cc12 | 62.9% (inactive)
36 | NCCN1CCNCC1 | 94.3% (inactive)
37 | C=C(C)[C@@H]1CC[C@]2(C(=O)OCCOCCOCC[P+](c3ccccc3)(c3ccccc3)c3ccccc3)CC[C@]3(C)[C@H](CC[C@@H]4[C@@]5(C)CC[C@H](C)C(C)(C)[C@@H]5CC[C@]43C)[C@@H]12 | -85.5% (active)
38 | O=C1CCC23OC(C(O)c4ccccc4N12)C1C(Br)=NOC13 (stereo unspecified) | 100% (inactive)
39 | CCOC(=O)c1c(C)nc2c(c1N)/C(=C/c1ccccn1)C(=O)N2Cc1ccccc1 | 11.2% (inactive)
40 | C[C@H]1[C@H](C)CC[C@]2(C(=O)OCCCC[P+](c3ccccc3)(c3ccccc3)c3ccccc3)CC[C@]3(C)C(=CC[C@@H]4[C@@]5(C)CC[C@H](OC(=O)C(Cl)Cl)C(C)(C)[C@@H]5CC[C@]43C)[C@H]12 | -84.8% (active)
41 | C=C1C(=O)O[C@H]2[C@H]1CC/C(COC(=O)n1ccnc1)=C\CC[C@@]1(C)O[C@@H]21 | 104% (inactive)
42 | CCOCc1cc(C(C)(C)C)ccc1O | 104% (inactive)
43 | COC(=O)c1ccc2c(c1)NC(=O)[C@@H]1CCCN21 | 109% (inactive)
44 | O=C(Nc1cccc(-c2cccc(F)c2)c1)C1CCN(Cc2cccc3cccnc23)CC1 | -70.4% (active)
45 | CCCCn1c(=O)c(/C=C/C(=O)/C=C/c2ccc(O)c(OC)c2)cc2ccc(Cl)cc21 | 33.3% (inactive)
46 | N#Cc1ccc(C2C3=C(CCCC3=O)OC3=C2C(=O)c2ccccc2C3=O)cc1 (stereo unspecified) | 104% (inactive)
47 | COc1cc(-c2csc(NC(=O)Nc3ccc(C(F)(F)F)cc3)n2)cc(OC)c1OC | 19.3% (inactive)
48 | Cc1c(Cl)cccc1NC(=O)c1sc2nc3c(cc2c1N)COCC3 | 65.1% (inactive)
49 | CCN(CC)CC#CCOC(=O)[C@]1(C)CCC[C@]2(C)[C@H]3C[C@H]4C(C(C)C)=C[C@]3(CC[C@H]21)[C@@H]1C(=O)CCC(=O)[C@@H]14 | 75% (inactive)
50 | CC(C)(C)c1nn(-c2ccccc2)c2c1COCN2Cc1ccc(Cl)cc1 | 51.9% (inactive)
51 | O=C(Nc1nc2ccc(C(F)(F)F)cc2s1)c1cc(Cl)ccc1O | 10.9% (inactive)
